Where “and” joins values, the source holds several entries; their conditions need not be identical. Equal entries are not always repeated. Inconclusive results are not listed. Values without a mark were called inactive. Calls of active or inactive are those of the source. Calls follow the shape of the dose curve; as a rule, active = well fitted cell-killing curve with a large enough effect in the repeat runs; inconclusive = weak or mixed curves, or effect the other way; inactive = flat fitted curve, though single readings scatter.
assay: cAMP Responsive Elements (CRE) small molecule antagonists, cell-based qHTS assay: qHTS cell viability counter screen (AID 2060913); conditions: CRE-bla HEK293T viability, CellTiter-Glo luminescence, 5 h; series mostly up to 92.4 µM; viability change, negative = cytotoxic: at the top concentration; also: nearly all actives have a fitted effect of over 40% in size
Description: U.S. Tox21 Program National Center for Advancing Translational Sciences [NCATS] Division of Preclinical Innovation [DPI] U.S. Environmental Protection Agency [EPA] National Institutes of Environmental Health Sciences [NIEHS] National Toxicology Program [NTP] U.S. Food and Drug Administration [FDA] Tox21 Assay Overview: CREB (cyclic-AMP Responsive Element Binding Protein) is a cellular transcription factor. It binds to certain DNA sequences called cAMP Responsive Elements (CRE) and regulates the transcription of the genes. […] This cell line can be used to find agonists/antagonists of the cyclic AMP signaling pathway. The activation of the report gene under culture conditions can be detected by fluorescence intensity. This cell line has been used to screen the Tox21 10K compound library to identify agonists that induce oxidative stress. The cytotoxicity of the Tox21 compound library against the CRE-bla cell line was tested in parallel by measuring the cell viability using CellTiter-Glo assay (Promega, Madison, WI) in the same wells.
Tox21 Assay Protocol Summary: CRE-bla Hek 293T cells were suspended in assay medium (DMEM containing 10% dialyzed FBS, 0.1 mM NEAA, 1 mM sodium pyruvate and 25 mM HEPES) and dispensed at 2,000 cells/4 uL /well into 1536-well black wall/clear bottom plates using a Multidrop Combi (ThermoFisher Scientific, Waltham, MA) dispenser. After the assay plates were incubated at 37 C/5% CO2 for 18 hrs, 23 nL of compounds dissolved in DMSO, positive controls or DMSO only was transferred to the assay plate by a pintool workstation (Kalypsys, San Diego, CA), followed by addition of 1 uL of 1.25uM NKH477 (0.25 uM as final concentration) in assay medium using a Flying Reagent Dispenser (Aurora Discovery, San Diego, CA). The plates were incubated at 37 C and 5% CO2 for 3 hrs. Then 1 uL of LiveBLAzer B/G FRET substrate (Invitrogen, Carlsbad, CA) was added to each well using Bioraptr Flying Reagent Dispenser (FRD, Aurora Discovery, San Diego, CA). The plates were incubated at room temperature for 2 h, then fluorescence intensities were measured using an Envision plate reader (PerkinElmer, Shelton, CT) at Excitation 405nm, Emission 460nm and 530nm. The % activity was determined from the ratio of 460nm/530nm. For cell viability readout that measures cytotoxicity, 4 uL /well of CellTiter-Glo reagent was added into the assay plates using Bioraptr FRD. After 30 min incubation at room temperature, the luminescence intensity in the assay plates was measured using a ViewLux (PerkinElmer, Shelton, CT) plate reader.
% is scaled to controls: 0 for no effect and ±100 for the full control effect; potency is read from the fitted curve at half-maximal effect.

| Compound | viability change, negative = cytotoxic | Potency |
| --- | --- | --- |
| O=C1NC(=O)[C@@H]2CC=CC[C@H]12 | -10.2% | – |
| O=C(O)Cc1ccccc1Nc1c(Cl)cccc1Cl | – | inactive |
| COc1ccc(/C(C)=C/C(=O)O)c(OC)c1 | 1.63% [at 42.5 µM] | – |
| C=CCCC(=O)/C=C/C1C(C)=CCCC1(C)C (stereo not given) | -4.07% | – |
| CN(C[C@@H](CC[N+]12CCC(C3CCCCC3)(CC1)CC2)c1ccc(Cl)c(Cl)c1)C(=O)c1cc(C(F)(F)F)cc(C(F)(F)F)c1 | – | 54.5 µM (active) |
| CC(C)NCCCC1(C(N)=O)c2ccccc2-c2ccccc21 | -4.05% [at 42.5 µM] | – |
| CCCCCCCCCOC(=O)CCCCC(=O)OCCCCCCC | 6.23% | – |
| O=C(O)c1cccc(-c2noc(-c3ccccc3F)n2)c1 | – | 23.7 µM (active) |
| C/C=C(/C(=C/C)c1ccc(O)cc1)c1ccc(O)cc1 | -4.96% [at 42.5 µM] | – |
| O=C(CCCN1CCC(O)(c2ccc(Br)cc2)CC1)c1ccc(F)cc1 | -14.7% [at 42.5 µM] | – |
| O=C(NN1CCCC1)NS(=O)(=O)c1ccc(Cl)cc1 | -0.876% [at 42.5 µM] | – |
| CN(C)c1ccc(C(=C2C=CC(=[N+](C)C)C=C2)c2ccc(N(C)C)cc2)cc1 | – | 30.5 µM (active) and 61.1 µM (active) and 29.8 µM (active) |
| CCCCCCCCCCCC[N+](C)(C)Cc1ccccc1 | – | 60 µM (active) and 59.2 µM (active) and 13.3 µM (active) |
| Clc1ccc2c(Cl)ccnc2c1 | 9.78% | – |
| CC1(C)O[C@@H]2C[C@H]3[C@@H]4C[C@H](F)C5=CC(=O)CC[C@]5(C)[C@H]4[C@@H](O)C[C@]3(C)[C@]2(C(=O)CO)O1 | – | inactive |
| CCCCCCCCCCCCCCC | 2.9% | – |
| OCCCCCCCCCCCCBr | -15.6% | – |
| Nc1cccc(N)c1 | – | inactive |
| O=C(O)/C=C/c1ccc(/C=C/C(=O)O)cc1 | -7.81% [at 42.5 µM] | – |
| FC(F)(F)c1ccccc1 | 1.56% | – |

| Compound | viability change, negative = cytotoxic | Potency |
| --- | --- | --- |
| O=S(=O)(O)c1cc(Cl)c(Cl)cc1Cl | 3.04% | – |
| COc1ccc(C(=O)c2ccccc2O)c(O)c1 | – | inactive |
| CC(C)=CCO | – | inactive |
| NCCc1ccn[nH]1 | 4.72% [at 42.5 µM] | – |
| NC(CO)C(=O)NNCc1ccc(O)c(O)c1O (stereo not given) | -2.14% [at 42.5 µM] | – |
| C=CC(=O)NCOCCCC | – | inactive |
| C[C@](N)(Cc1ccc(O)c(O)c1)C(=O)O | – | inactive |
| CCN1C=CN(C)C1C (stereo not given) | 5.18% | – |
| CCOC(=O)c1ccccc1OC | 5.14% | – |
| COc1cc(NC(C)CCCN)c2ncccc2c1 (stereo not given) | 2.18% [at 42.5 µM] | – |
| COC(=O)Nc1nc2ccc(S(=O)c3ccccc3)cc2[nH]1 (stereo not given) | – | inactive |
| CCCN(CCC)C(=O)C(CCC(=O)OCCCN1CCN(CCOC(=O)Cc2c(C)n(C(=O)c3ccc(Cl)cc3)c3ccc(OC)cc23)CC1)NC(=O)c1ccccc1 (stereo not given) | -1.78% [at 42.5 µM] | – |
| O=C1CC2(CCCC2)CC(=O)N1CCNCC1COc2ccccc2O1 (stereo not given) | -0.425% [at 42.5 µM] | – |
| CCN1CCCC1CN (stereo not given) | 3.6% [at 42.5 µM] | – |
| CCCCCCCC/C=C\CCCCCCCCO | 1.09% | – |
| CCOc1ccccc1OCC | -0.598% | – |
| CC[N+](CC)(CC)Cc1ccccc1 | 22.1% | – |
| COc1ccnc(CS(=O)c2nc3cc(OC(F)F)ccc3[nH]2)c1OC (stereo not given) | 0.359% | – |
| COCCOC[C@H](CC1(C(=O)NC2CCC(C(=O)O)CC2)CCCC1)C(=O)Oc1ccc2c(c1)CCC2 (stereo not given in full) | -6.32% | – |
| C[C@H](NC(CCc1ccccc1)C(=O)O)C(=O)N1CCC[C@H]1C(=O)O (stereo not given in full) | 2.12% [at 42.5 µM] | – |
